Reference: PubChem BioAssay AID862 (The Scripps Research Institute Molecular Screening Center, 2007)
Out of some 190,000 compounds screened, about 1,700 (0.89%) were called active.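 Rule for the calls: active = inhibition above the mean inhibition across all screened compounds plus 3 SD (cut at about 44% in these data); inactive = the rest.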 Shown is part of a subset that was picked to be rich in actives.

Experiment: blockers of STAT3 transcriptional signaling – U3A cells, luciferase, luminescence, MLSCN library, primary screen (AID 862);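 note: 0% = DMSO only wells and 100% = 100 µM nifuroxazide control wells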
Settings: IL-6 STAT3-luciferase reporter, at 5.5 µM, active compounds read high, host cell line lacks STAT1
With `O=C(Oc1ccccc1)c1ccc2nccnc2c1` the inhibition was 2.6% (inactive).
With `O=c1c2c(nc3cc(-c4cccc(Cl)c4)[nH]n13)CCCC2` the inhibition was 65.7% (active).
For `COc1cc(SC)ccc1C(=O)NCCOc1ccccc1Cl`, the inhibition was -8.5% (inactive).
In the case of `CCOC(=O)C(C)Sc1nc2ccccc2c(=O)n1CC1CCCCC1` (stereo unspecified), the inhibition is reported as -5.1% (inactive).
For `OCCNCc1cccc(OCc2ccccc2Cl)c1`, the inhibition was -9.4% (inactive).
In the case of `O=C(Nc1ccccc1C(=O)N1CCOCC1)c1ccc(CSc2ccccc2)cc1`, the inhibition is reported as 24% (inactive).
For `O=c1c2ccccc2nc2n1C(CSCc1cccc(C(F)(F)F)c1)CS2` (stereo unspecified), the inhibition was 49.3% (active).
With `CCOC(=O)CN/C=C(\C#N)c1ccc(F)cc1` the inhibition was -0.6% (inactive).
With `CC(Sc1nc(-c2ccccc2)cc(C(F)(F)F)n1)C(=O)Nc1ccc2c(c1)OCO2` (stereo unspecified) the inhibition was -2.7% (inactive).
In the case of `O=C(Nc1ccc2c(c1)OCCO2)c1ccncc1`, the inhibition is reported as -8.8% (inactive).
With `O=C(Nc1ccc(CSc2ccccc2)cc1)c1ccc(CN2CCOCC2)cc1` the inhibition was 72.7% (active).
In the case of `O=C(NCc1cccnc1)c1nc(-c2cccs2)no1`, the inhibition is reported as 1.9% (inactive).
For `CC1CCCN(S(=O)(=O)c2ccc(N(C(=O)c3cnccn3)C(C(=O)NC3CCCCC3)c3cccs3)cc2)C1` (stereo unspecified), the inhibition was 5.3% (inactive).
For `O=C(O)c1ccccc1-c1ccccc1C(=O)NCc1cccnc1`, the inhibition was -4.3% (inactive).
For `Cc1noc(NS(=O)(=O)c2ccc(N/C=C/C(=O)c3ccccc3)cc2)c1C`, the inhibition was -6.5% (inactive).
With `O=C(NCCCn1ccnc1)C(=O)c1cn(CC(=O)N2CCCCCC2)c2ccccc12` the inhibition was 6.5% (inactive).
With `Cc1ccc(NC(=O)C(=O)NCC2CCN(C(=O)c3cccc([N+](=O)[O-])c3)CC2)cc1` the inhibition was 6.1% (inactive).
In the case of `COc1ccc(NC(=O)c2cc3nc(-c4ccccc4)cc(C)n3n2)cc1OC`, the inhibition is reported as 17.9% (inactive).
In the case of `CC1=CC=CN2C1=NC(=O)CC2(C)C(=O)N(CC(=O)NC1CCCC1)c1ccccc1C` (stereo unspecified), the inhibition is reported as 4.4% (inactive).
For `CCOc1ccc(Nc2nc(Cl)nc(N3CCN(c4ccc(OC)cc4)CC3)n2)cc1`, the inhibition was -0.7% (inactive).
In the case of `COc1ccc(C(=O)Nc2nncs2)c(OC)c1`, the inhibition is reported as 8.6% (inactive).
In the case of `COc1cccc(/C=C/c2ccc3ccccc3n2)c1OC(C)=O`, the inhibition is reported as 89.8% (active).
In the case of `Cc1ccc(NC(=O)Nc2ccccc2)c(Br)c1`, the inhibition is reported as 16.3% (inactive).
With `Cc1ccc(-c2nnc(-c3ccc(NC(=O)c4cccs4)cc3)o2)cc1` the inhibition was 11.8% (inactive).
For `CCN(CCn1cccn1)Cc1nc(-c2ccc(C(=O)OC)cc2)no1`, the inhibition was 7.7% (inactive).
For `CCCCn1c(N)c(N(CC)C(=O)/C=C/c2ccco2)c(=O)[nH]c1=O`, the inhibition was -5.6% (inactive).
For `COc1ccc(NS(=O)(=O)c2ccc(NC(C)=O)cc2)cc1OC`, the inhibition was 47.9% (active).
With `O=C(CCc1ccccc1)Nc1cccc(-c2nnc(-c3ccco3)o2)c1` the inhibition was 15.5% (inactive).
With `O=C(Nc1ccn(Cc2ccccc2)n1)c1cccc(F)c1` the inhibition was 12.5% (inactive).
With `Cn1c(N)c(C(=O)COC(=O)/C=C/c2ccc(OC(F)F)cc2)c(=O)n(C)c1=O` the inhibition was 26.3% (inactive).
In the case of `Cc1ccccc1CN(c1ccc(C(=O)NCC2CCCO2)cc1)S(C)(=O)=O` (stereo unspecified), the inhibition is reported as 1% (inactive).
With `C=CC[n+]1c(-c2ccc(C)cc2)csc1NNC(=O)Nc1ccccc1` the inhibition was 46.3% (active).
For `Cc1ccc(-c2cc(C(=O)N/N=C/C=C/c3ccco3)c3ccccc3n2)cc1C`, the inhibition was 46.8% (active).
In the case of `O=c1c2c(nc3nc[nH]n13)CCC2`, the inhibition is reported as -1.5% (inactive).
For `CCOC(=O)NN1C(=O)c2ccccc2NC1c1cccc(O)c1` (stereo unspecified), the inhibition was -10% (inactive).
With `CC(C)Cn1c(N)c(C(=O)NCc2cccs2)c2nc3ccccc3nc21` the inhibition was -8.7% (inactive).
For `COc1ccc(-c2csc(Nc3ccccn3)n2)cc1`, the inhibition was 51.5% (active).
In the case of `CCOC(=O)/C(=N\Nc1ccccc1Cl)N(C)C1CCS(=O)(=O)C1` (stereo unspecified), the inhibition is reported as 5.4% (inactive).
With `CSCCNCc1cn(-c2ccc(F)cc2F)nc1-c1ccccc1C` the inhibition was 0.4% (inactive).
In the case of `O=C(CCc1ccccc1)NCCc1cccs1`, the inhibition is reported as 4.7% (inactive).
In the case of `COc1ccc(C(=O)Nc2ccccc2C(=O)N/N=C/c2ccccc2OC)cc1`, the inhibition is reported as 1.8% (inactive).
In the case of `N=C(N)SCc1cccc2ccccc12`, the inhibition is reported as 47.8% (active).
With `Cc1cccc(CSc2nnc(Cn3c(=O)sc4ccccc43)n2C)c1` the inhibition was 5% (inactive).
With `O=c1[nH]c(CCl)nc2cc(-c3ccc(Cl)cc3)sc12` the inhibition was 51.2% (active).
For `CN(/C(=N/S(=O)(=O)c1cccs1)c1ccccc1)c1ccc(O)cc1`, the inhibition was -3.2% (inactive).
In the case of `c1ccc(-c2[nH]ncc2-c2nc3ccccc3[nH]2)cc1`, the inhibition is reported as 15.2% (inactive).
In the case of `COc1cccc(NC(=O)Cn2c3ccccc3c3nc4n(c(=O)c32)CCS4)c1`, the inhibition is reported as 12.7% (inactive).
For `COc1cc(SC)ccc1C(=O)Nc1cc(C)ccn1`, the inhibition was 55.6% (active).
In the case of `CN(CCc1ccccn1)C(=O)CCC1CCCN(Cc2ccccc2OC(F)F)C1` (stereo unspecified), the inhibition is reported as 4.3% (inactive).
For `CC(C)N(C(=O)CSc1nc(COc2ccccc2)nc2ccccc12)C(C)C`, the inhibition was 10.8% (inactive).
In the case of `COC(=O)Cc1ccc(NC(=S)NCc2ccco2)cc1`, the inhibition is reported as 2.5% (inactive).
For `Cc1ccc(-c2csc(NC(=O)c3cccs3)n2)cc1`, the inhibition was 12.6% (inactive).
For `CC1CC(C)CN(CCC(=O)Nc2ccc3c(c2)CCC3)C1` (stereo unspecified), the inhibition was 3.9% (inactive).
For `CCc1cc2c(NC3CCCC3)ncnc2s1`, the inhibition was 13% (inactive).
For `CCc1cc2c(N3CCN(c4nnc(CC)s4)CC3)ncnc2s1`, the inhibition was 57.3% (active).
For `CC(=O)NCCc1nc2cc(NC(=O)c3ccccc3)ccc2n1C`, the inhibition was 15.8% (inactive).
In the case of `Cc1ccc(S(=O)(=O)N2CCN(CC(=O)N/N=C/c3cc([N+](=O)[O-])ccc3Cl)CC2)cc1`, the inhibition is reported as -9.8% (inactive).
With `CCOc1ncccc1C(=O)OCc1cn2cc(Cl)ccc2n1` the inhibition was 12.3% (inactive).
For `Cc1ccc(S(=O)(=O)NCc2csc(C)n2)c(C)c1`, the inhibition was -8.4% (inactive).
In the case of `COc1cc2c(cc1O)[C@H](Cc1ccc(Oc3cc(C[C@@H]4NCCc5cc(OC)c(O)cc54)ccc3O)cc1)NCC2`, the inhibition is reported as -0.3% (inactive).
In the case of `O=C(Nc1ccc2cn[nH]c2c1)c1ccc(S(=O)(=O)N2CCOCC2)cc1`, the inhibition is reported as -32.5% (inactive).
With `Cc1ccc(NC(=O)Nc2nnc(-c3ccncc3)s2)cc1` the inhibition was 9.8% (inactive).
For `Cc1ccc(CN(Cc2cccnc2)C(=S)Nc2cccc(Cl)c2C)cc1`, the inhibition was 9.3% (inactive).
For `O=C1NC(Nc2nc3ccccc3s2)(C(F)(F)F)C(=O)N1C1CCCCC1` (stereo unspecified), the inhibition was 48.9% (active).
With `O=C(Cc1ccccc1)N1CCN(S(=O)(=O)c2ccc([N+](=O)[O-])cc2)CC1` the inhibition was -1.6% (inactive).
For `Cc1ccc(-n2c(SCC(=O)N/N=C/C=C/c3ccccc3[N+](=O)[O-])nc3ccccc3c2=O)cc1`, the inhibition was 1.3% (inactive).
In the case of `Cc1cccc2c(=O)n3c(nc12)CCCCC3`, the inhibition is reported as 2.1% (inactive).
In the case of `Cn1c(-c2ccco2)nc2cc3ccccc3cc21`, the inhibition is reported as 79.1% (active).
For `Cc1ccc(-n2cc3ccc([N+](=O)[O-])cc3n2)cc1`, the inhibition was 38.8% (inactive).
For `Cc1[nH]c2ccccc2c1C(=O)COC(=O)c1c(-c2ccccc2)noc1C`, the inhibition was -1.9% (inactive).
In the case of `O=C(O)CSCC(=O)Nc1ccc(C(F)(F)F)cc1`, the inhibition is reported as 6.5% (inactive).
For `COC(=O)c1sc2[nH]c(=S)n(N)c(=O)c2c1C`, the inhibition was 8.3% (inactive).
In the case of `COc1ccc(/C(=N\O)c2nccc3cc(OC)c(OC)cc23)cc1OC`, the inhibition is reported as -1.8% (inactive).
For `O=C(COC(=O)c1n[nH]c2ccccc12)NCc1ccccc1`, the inhibition was 5.8% (inactive).
For `COc1ccc(S(=O)(=O)Nc2cccnc2)c(Cl)c1Cl`, the inhibition was 5.5% (inactive).
For `CCOc1ccccc1NC(=O)c1cccnc1`, the inhibition was 6% (inactive).
For `CCC(=O)c1ccc(OCC(O)Cn2nc(C)c(C(C)=O)c2C)cc1` (stereo unspecified), the inhibition was 22.7% (inactive).
In the case of `O=C(O)c1cccc(NC(=S)N/N=C/c2c[nH]c3ccccc23)c1`, the inhibition is reported as 73.2% (active).
In the case of `Cc1cc(-c2nnc(CCC(=O)NC(c3ccccc3)c3ccccc3)o2)no1`, the inhibition is reported as 9.8% (inactive).
In the case of `COc1ccc(OC)c(N=Cc2c(O)[nH]c3ccccc23)c1`, the inhibition is reported as 22.7% (inactive).
For `Cc1ccc(Oc2ccc(N)cc2)cc1`, the inhibition was 0.4% (inactive).
In the case of `O=C(Nc1cccc(S(=O)(=O)N2CCCCC2)c1)c1ccc2c(c1)OCO2`, the inhibition is reported as 11.4% (inactive).
In the case of `Nc1c(C(=O)O)cnn1-c1ccccc1`, the inhibition is reported as -7.4% (inactive).
For `COC(=O)CCNC(=O)c1ccc2[nH]c(C)c(C)c2c1`, the inhibition was 11% (inactive).
With `O=C(CN1C(=O)c2ccccc2S1(=O)=O)N1CCc2ccccc21` the inhibition was 89.1% (active).
In the case of `CC1CCN(c2ccc(C(=O)Nc3nnc(C4CC4)s3)cc2[N+](=O)[O-])CC1`, the inhibition is reported as -3% (inactive).
For `Cc1ccc(-c2cn3cc(C)ccc3n2)cc1`, the inhibition was 103% (active).
For `COc1ccc(C(=O)/C=C/Nc2ccccn2)cc1`, the inhibition was 97.2% (active).
With `O=c1c2ccccc2c(-c2ccccc2)nn1-c1ccccn1` the inhibition was 4.6% (inactive).
For `COc1ccc(/C=C/C(=O)c2ccc(NS(=O)(=O)c3ccc(C)cc3)cc2)cc1O`, the inhibition was -5.1% (inactive).
In the case of `Cc1ccccc1CSCCNC(=O)c1ccc(Cl)c(S(=O)(=O)N2CCOCC2)c1`, the inhibition is reported as 4.2% (inactive).
In the case of `N#Cc1nc(-c2ccc(OCc3ccccc3)cc2)oc1NCCCN1CCOCC1`, the inhibition is reported as 14.7% (inactive).
For `CCN(CC)c1ccc(/C=N/Nc2nc(C)cc(C)n2)c(O)c1`, the inhibition was 16% (inactive).
With `CN(CC(=O)Nc1cccc(F)c1)CC(=O)Nc1cccc([N+](=O)[O-])c1` the inhibition was -4.2% (inactive).
For `COc1ccc(-c2noc(-c3cccc(OC)c3OC)n2)cc1OC`, the inhibition was 9.5% (inactive).
In the case of `CCN(CC)c1ccc(/C=N/Nc2nc(C)cc(=O)[nH]2)cc1`, the inhibition is reported as 46.4% (active).
In the case of `Cn1cc([N+](=O)[O-])c(C(=O)Nc2cnn(Cc3ccc(F)cc3)c2)n1`, the inhibition is reported as 36.8% (inactive).
With `c1ccc(-n2ncc3c(N4CCCC4)ncnc32)cc1` the inhibition was 46.7% (active).
In the case of `Cc1ccc(-c2nc3ccccc3[nH]2)cc1N`, the inhibition is reported as -19.1% (inactive).
For `CC1CCCCC1NC(=O)CO/N=C/c1ccc(OC(F)F)cc1` (stereo unspecified), the inhibition was -1.1% (inactive).
In the case of `Cn1cccc1-c1nc2ccccc2n1C`, the inhibition is reported as 16.4% (inactive).
